Consider 36 compounds from PubChem BioAssay (NCATS).

Inconclusive results are not listed. A call without a number means that no potency is given here. Calls of active or inactive are those of the source. The call rests on the fitted dose curve; in most records, active means well fitted curve in the direction sought with a large enough effect; inconclusive means small, poorly fitted or top-dose-only effect, or another doubt; inactive means no such curve, though single readings can be large; an effect the other way counts as inactive or inconclusive.

Chain of Arylsulfatase A (Homo sapiens) (P15289 whole entry, looked up): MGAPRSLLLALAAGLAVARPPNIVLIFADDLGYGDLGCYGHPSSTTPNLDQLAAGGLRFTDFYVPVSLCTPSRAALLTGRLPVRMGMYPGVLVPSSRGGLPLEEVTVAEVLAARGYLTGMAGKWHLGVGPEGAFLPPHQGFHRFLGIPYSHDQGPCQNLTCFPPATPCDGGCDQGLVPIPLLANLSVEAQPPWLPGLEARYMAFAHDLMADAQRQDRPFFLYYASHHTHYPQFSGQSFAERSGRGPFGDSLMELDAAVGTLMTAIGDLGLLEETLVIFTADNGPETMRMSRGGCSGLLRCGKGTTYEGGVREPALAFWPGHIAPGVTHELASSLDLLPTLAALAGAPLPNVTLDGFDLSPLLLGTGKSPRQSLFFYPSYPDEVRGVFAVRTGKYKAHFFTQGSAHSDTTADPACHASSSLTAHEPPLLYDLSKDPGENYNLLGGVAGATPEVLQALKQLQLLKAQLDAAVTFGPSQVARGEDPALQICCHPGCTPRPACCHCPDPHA

The target of one test is Arylsulfatase A (Homo sapiens) (UniProt P15289). In words: qHTS screen for enhancers of Arylsulfatase A (ASA1): LOPAC Validation Assay (AID 720538). The conditions noted are these: ASA enzyme activity, LOPAC qHTS enhancer assay; series mostly up to 57.5 µM. The gist of the method:
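First, ASA-I179S fibroblasts from an MLD patient adhered for 6 hrs. Next, compounds were added for 48h. Then pNCS substrate (0.5mM final) with lysis buffer reacted 14h at room temperature before NaOH stop and fluorescence measurement.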
A general note: qHTS replaces the single test concentration by a dilution series.
`CN(C)C(N)=NCCC[C@H](N)C(=O)O`: the Potency entry was “inactive”. Turning to `O=C(c1ccc(Cl)cc1)N1CCN(c2ccc([N+](=O)[O-])c3ncccc23)CC1`, the Potency result is “inactive”. `Cc1ccc(S(=O)(=O)/C=C/C#N)cc1`: the Potency result was “inactive”. With `CCN1/C(=C/C(C)=O)Sc2ccc(OC)cc21`, the Potency entry is “inactive”. With `Cn1cc(C2=C(c3ccc(Cl)cc3Cl)C(=O)NC2=O)c2ccccc21`, the Potency result was “inactive”. As for `NC(CCCP(=O)(O)O)C(=O)O` (stereo unspecified), the Potency result was “inactive”.

For the compound `O=C(/C=C/c1ccc(O)c(O)c1)OCCc1ccccc1`, the Potency entry is “inactive”. In the case of `Cc1nc2sccn2c(=O)c1CCN1CCC(=C(c2ccccc2)c2ccc(F)cc2)CC1`, the Potency result was “inactive”.

`O=C(O)/C=C/C(O)c1ccc(Cl)cc1` (stereo unspecified): the Potency entry is “inactive”. Still for that read-out and setting: in the case of `Clc1ccc(N2CCN(Cc3c[nH]c4ncccc34)CC2)cc1` it was “inactive”; in that of `Cc1ccc(O)c(N=Nc2ccccc2)n1`, “inactive”; in that of `COc1cc2nc(N3CCN(C(=O)OCc4ccccc4)C(C(=O)NC(C)(C)C)C3)nc(N)c2cc1OC` (stereo unspecified), “inactive”. The same measure, in the same setting: in the case of `O=C(O)[C@@H]1C[C@@H](C(=O)O)N1` it was “inactive”; in that of `C#C[C@]1(O)CC[C@H]2[C@@H]3CCC4=Cc5oncc5CC4(C)[C@H]3CCC21C` (stereo partly specified), “inactive”. For `N[C@@H](CC(=O)O)C(=O)O`, the Potency result is “inactive”. In the case of `Cc1ccccc1CNc1ncnc2c1ncn2C1OC(CO)C(O)C1O` (stereo unspecified), the Potency result is “inactive”.

In the case of `Nc1nc(Nc2ccccc2)nc2c1ncn2[C@@H]1O[C@H](CO)[C@@H](O)[C@H]1O`, the Potency entry was “inactive”. Regarding `NC(=O)C1=CN(C2OC(COP(=O)(O)OP(=O)(O)OC[C@H]3O[C@@H](n4cnc5c(N)ncnc54)[C@H](OP(=O)(O)O)[C@@H]3O)C(O)C2O)C=CC1` (stereo partly specified), the Potency entry is “inactive”.

In the case of `CCCCCCCCCCCCCCCC(=O)OC(CC(=O)O)C[N+](C)(C)C` (stereo unspecified), the Potency result is “inactive”. For `OCC1O[C@H](O)C(Cl)C(O)C1O` (stereo partly specified), the Potency entry is “inactive”.

Test system in another test: not listed separately
In words: qHTS for compounds that reverse cellular toxicity of Amyloid beta (A-beta) peptide in yeast: LOPAC Validation Assay (AID 720559). The following applies: yeast expressing A-beta; Potency: rescue of growth toxicity; series mostly up to 46.1 µM. The method, boiled down: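 Activity is expressed relative to DMSO and an equimolar ferric chloride/clioquinol mix. Compounds were pinned into medium with A-beta-expressing yeast, grown 48 hr at 30 C, then read by absorbance at 600 nm.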
With `C[N+](C)(CCCCCC[N+](C)(C)CCCN1C(=O)c2cccc3cccc(c23)C1=O)CCCN1C(=O)c2cccc3cccc(c23)C1=O`, the Potency result is “inactive”. As for `CN(C)C(N)=NCCC[C@H](N)C(=O)O`, the Potency entry was “inactive”. Turning to `O=C(c1ccc(Cl)cc1)N1CCN(c2ccc([N+](=O)[O-])c3ncccc23)CC1`, the Potency result is “inactive”. Still for that read-out and setting: next, `CCCCCCCC/C=C\CCCCCCCC(=O)NCCO`: “inactive”; `CNc1ncnc2c1ncn2[C@@H]1O[C@H](CO)[C@@H](O)[C@H]1O`: “inactive”. Consider `O=C(c1ccc(OCCCc2cnc[nH]2)cc1)C1CC1`, for which the Potency entry is “inactive”. On the same count and under the same terms, in the case of `O=C(O)c1cc(=O)c2c(Cl)cc(Cl)cc2[nH]1` it was “inactive”. As to `CN=c1nc(-c2ccccc2)n(-c2ccccc2)s1`, the Potency entry is “inactive”. Consider `Cc1ccc(S(=O)(=O)/C=C/C#N)cc1`, for which the Potency entry was “inactive”. Same read-out and setting: in the case of `CN(C)CCCO[C@@H]1[C@H]2OC(C)(C)O[C@H]2O[C@@H]1[C@H](O)CO` it was “inactive”.

For the compound `O=C(Nc1cccc(C(=O)Nc2ccc(S(=O)(=O)O)c3cc(S(=O)(=O)O)cc(S(=O)(=O)O)c23)c1)Nc1cccc(C(=O)Nc2ccc(S(=O)(=O)O)c3cc(S(=O)(=O)O)cc(S(=O)(=O)O)c23)c1`, the Potency entry is “inactive”. For the compound `COc1cc(C(O)CO)ccc1OS(=O)(=O)O` (stereo unspecified), the Potency result was “inactive”. Take `CCN1/C(=C/C(C)=O)Sc2ccc(OC)cc21`: the Potency entry was “inactive”. On the same count and under the same terms, in the case of `Cn1cc(C2=C(c3ccc(Cl)cc3Cl)C(=O)NC2=O)c2ccccc21` it was “inactive”; in that of `CC(C)CC(NP(=O)(O)O[C@@H]1O[C@@H](C)[C@H](O)[C@@H](O)[C@H]1O)C(=O)NC(Cc1c[nH]c2ccccc12)C(=O)O` (stereo partly specified), “inactive”; in that of `NCCCS(=O)(=O)O`, “inactive”. As to `NC(CCCP(=O)(O)O)C(=O)O` (stereo unspecified), the Potency result was “inactive”. On to `COc1cc(SC)ccc1C(=O)N1CCC(Cc2ccccc2)CC1`, for which the Potency entry was “inactive”. On to `O=C(/C=C/c1ccc(O)c(O)c1)OCCc1ccccc1`, for which the Potency result was “inactive”. `Cc1nc2sccn2c(=O)c1CCN1CCC(=C(c2ccccc2)c2ccc(F)cc2)CC1`: the Potency result was “inactive”. As for `N.N.O=C(O)C1(C(=O)O)CCC1.[Pt]`, the Potency result is “inactive”. Take `O=C(O)/C=C/C(O)c1ccc(Cl)cc1` (stereo unspecified): the Potency entry is “inactive”. `Clc1ccc(N2CCN(Cc3c[nH]c4ncccc34)CC2)cc1`: the Potency result is “inactive”.

As for `Cc1ccc(O)c(N=Nc2ccccc2)n1`, the Potency entry was “inactive”. Consider `COc1cc2nc(N3CCN(C(=O)OCc4ccccc4)C(C(=O)NC(C)(C)C)C3)nc(N)c2cc1OC` (stereo unspecified), for which the Potency result was “inactive”. The same measure, in the same setting: next, `O=C(O)[C@@H]1C[C@@H](C(=O)O)N1`: “inactive”; `C#C[C@]1(O)CC[C@H]2[C@@H]3CCC4=Cc5oncc5CC4(C)[C@H]3CCC21C` (stereo partly specified): “inactive”.

With `CCCC1(C)C(C#N)(C#N)C1(C#N)C#N`, the Potency result is “inactive”. As to `N[C@@H](CC(=O)O)C(=O)O`, the Potency entry is “inactive”. Take `Cc1ccccc1CNc1ncnc2c1ncn2C1OC(CO)C(O)C1O` (stereo unspecified): the Potency entry was “inactive”. On to `Nc1nc(Nc2ccccc2)nc2c1ncn2[C@@H]1O[C@H](CO)[C@@H](O)[C@H]1O`, for which the Potency entry is “inactive”. Same read-out and setting: in the case of `CC(C)ON([C@@H](C(=O)NO)C(C)C)S(=O)(=O)c1ccc(-c2ccccc2)cc1` it was “inactive”; in that of `NC(=O)C1=CN(C2OC(COP(=O)(O)OP(=O)(O)OC[C@H]3O[C@@H](n4cnc5c(N)ncnc54)[C@H](OP(=O)(O)O)[C@@H]3O)C(O)C2O)C=CC1` (stereo partly specified), “inactive”; in that of `CC(COc1ccc(/C=C/c2ccccc2)cc1)[N+](C)(C)C` (stereo unspecified), “inactive”. Consider `CCCCCCCCCCCCCCCC(=O)OC(CC(=O)O)C[N+](C)(C)C` (stereo unspecified), for which the Potency entry was “inactive”. On to `OCC1O[C@H](O)C(Cl)C(O)C1O` (stereo partly specified), for which the Potency entry was “inactive”.
